In PubChem BioAssay (EPA / NIEHS):
“And” between values parts separate entries of the source, which are not always exact repeats. Equal entries are not always repeated. Some compounds were tested as several samples or in several runs, with calls that do not always agree. The source made the active and inactive calls. How the source made its calls: active means hit-call score of the fitted dose curve at least 0.9, where 1 is the maximum; inactive means score below 0.9.

Tests used:
Settings in all cases: mRNA level, 48 h; actives raise or lower the signal
[1] = read-out: Lipase C (LIPC), LIPC (gene 3990); test: LTEA_HepaRG_LIPC: Life Technologies and Expression Analysis (LTEA) Assay for Lipase C (LIPC) using HepaRG (AID 2283514)
Outline: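 Read-out is LIPC transcript level by TaqMan qRT-PCR, normalized to three housekeeping genes, after 48 h chemical treatment of human HepaRG liver cells. Curves span eight concentrations topping at 100 uM; activity in either direction scored relative to 0.5% DMSO.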

[2] = read-out: Lipoprotein lipase (LPL), LPL (gene 4023); test: LTEA_HepaRG_LPL: Life Technologies and Expression Analysis (LTEA) Assay for Lipoprotein lipase (LPL) using HepaRG (AID 2283515)
Outline: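 Read-out is LPL transcript level by qRT-PCR, normalized to three housekeeping genes and fitted bidirectionally against the DMSO control. Human HepaRG cells received chemicals for 48 h at up to 100 uM.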

[3] = read-out: MicroRNA 122 (MIR122), gene 406906; test: LTEA_HepaRG_MIR122: Life Technologies and Expression Analysis (LTEA) Assay for MicroRNA 122 (MIR122) using HepaRG (AID 2283516); further: the transcript read is the microRNA miR-122
Outline: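 Differentiated human HepaRG cells in serum-free induction medium exposed 48 h to 8 half-log concentrations from 100 uM in 0.5% DMSO, duplicate. MIR122 quantified by Fluidigm TaqMan qRT-PCR, normalised to ACTB, GAPDH, POLR2A; fold change fitted bidirectionally versus DMSO.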

[4] = read-out: matrix metalloproteinase-10 (MMP10), MMP10 (gene 4319); test: LTEA_HepaRG_MMP10: Life Technologies and Expression Analysis (LTEA) Assay for matrix metalloproteinase-10 (MMP10) using HepaRG (AID 2283517)
Outline: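 Gain or loss of MMP10 mRNA is fitted relative to the 0.5% DMSO vehicle. The human hepatic line HepaRG receives a 48-hour serum-free exposure, in duplicate, with a maximum concentration of 100 uM.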

[5] = read-out: MYC, MYC (gene 4609); test: LTEA_HepaRG_MYC: Life Technologies and Expression Analysis (LTEA) Assay for MYC using HepaRG (AID 2283518)
Outline: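 MYC transcript changes, up or down relative to 0.5% DMSO, from TaqMan qRT-PCR normalized to three housekeeping genes. Human HepaRG cultures received chemicals for 48 h at eight half-log concentrations up to 100 uM, in duplicate.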

[6] = read-out: matrix metalloproteinase-3 (MMP3), MMP3 (gene 4314); test: LTEA_HepaRG_MMP3: Life Technologies and Expression Analysis (LTEA) Assay for matrix metalloproteinase-3 (MMP3) using HepaRG (AID 2283519)
Outline: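 HepaRG, human; 48 h dosing, 8 conc. (max 100 uM, half-log), duplicate, 0.5% DMSO. Readout: MMP3 transcript by Fluidigm TaqMan qRT-PCR, ACTB/GAPDH/POLR2A-normalised. Gain or loss fitted vs DMSO.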

[7] = read-out: Nuclear factor NF-kappa-B p105 subunit (Homo sapiens) (UniProt P19838); test: LTEA_HepaRG_NFKB1: Life Technologies and Expression Analysis (LTEA) Assay for Nuclear Factor Kappa B Subunit 1 (NFKB1) using HepaRG (AID 2283521)
Outline: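 Differentiated human HepaRG cells in serum-free induction medium with 0.5% DMSO were exposed for 48 h to eight half-log concentrations, top 100 uM, in duplicate. NFKB1 mRNA measured by Fluidigm TaqMan qRT-PCR, normalised to ACTB, GAPDH and POLR2A; bidirectional fit versus DMSO.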

[8] = read-out: Protein phosphatase 2A (PPP2R4), PTPA (gene 5524); test: LTEA_HepaRG_PPP2R4: Life Technologies and Expression Analysis (LTEA) Assay for Protein phosphatase 2A (PPP2R4) using HepaRG (AID 2283522)
Outline: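 Differentiated human HepaRG cells in serum-free induction medium were exposed 48 h to 8 concentrations (top 100 µM, half-log steps, duplicate) in 0.5% DMSO. PPP2R4 mRNA was measured by TaqMan qRT-PCR, normalised to ACTB, GAPDH and POLR2A, and fitted bidirectionally versus DMSO.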

[9] = read-out: Phosphatase and tensin (PTEN), PTEN (gene 5728); test: LTEA_HepaRG_PTEN: Life Technologies and Expression Analysis (LTEA) Assay for Phosphatase and tensin (PTEN) using HepaRG (AID 2283523)
Outline: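 Read-out is PTEN transcript level by multiplexed TaqMan qRT-PCR after 48 h chemical treatment of human HepaRG cultures in serum-free induction medium. Concentrations spanned 100 uM downward in half-log steps, 0.5% DMSO throughout; activity fitted in both directions against vehicle.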

[10] = read-out: solute carrier (SLC22A1), SLC22A1 (gene 6580); test: LTEA_HepaRG_SLC22A1: Life Technologies and Expression Analysis (LTEA) Assay for solute carrier (SLC22A1) using HepaRG (AID 2283524)
Outline: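 HepaRG (human liver line), 48 h dosing in serum-free induction medium; 8 conc., half-log down from 100 uM, 0.5% DMSO vehicle, duplicates. Endpoint: SLC22A1 mRNA, qRT-PCR, housekeeping-normalized; gain/loss fit vs DMSO.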

[11] = read-out: Pyruvate Dehydrogenase Kinase 4 (PDK4), PDK4 (gene 5166); test: LTEA_HepaRG_PDK4: Life Technologies and Expression Analysis (LTEA) Assay for Pyruvate Dehydrogenase Kinase 4 (PDK4) using HepaRG (AID 2283525)
Outline: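 In this multiplexed human HepaRG expression assay, cells are treated 48 h with test chemicals across an eight-point range starting at 100 uM. PDK4 mRNA changes, normalized to ACTB/GAPDH/POLR2A, are fitted in both directions relative to vehicle.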

[12] = read-out: NAD(P)H dehydrogenase [quinone] 1 (NQO1), NQO1 (gene 1728); test: LTEA_HepaRG_NQO1: Life Technologies and Expression Analysis (LTEA) Assay for NAD(P)H dehydrogenase [quinone] 1 (NQO1) using HepaRG (AID 2283526)
Outline: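 Differentiated human HepaRG cells in serum-free induction medium, dosed in duplicate for 48 h at 8 half-log concentrations up to 100 uM in 0.5% DMSO. NQO1 mRNA by qRT-PCR normalized to ACTB, GAPDH, POLR2A; bidirectional fit versus DMSO baseline.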

[13] = read-out: Nuclear factor erythroid 2-related factor 2 (Homo sapiens) (UniProt Q16236); test: LTEA_HepaRG_NFE2L2: Life Technologies and Expression Analysis (LTEA) Assay for Nuclear factor erythroid 2-related factor 2 (NFE2L2) Transcription Factor using HepaRG (AID 2283527)
Outline: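 Transcript level of NFE2L2 is the read-out, measured by microfluidic TaqMan qRT-PCR and normalized to three housekeeping genes. Human HepaRG cultures received test chemical for 48 h at up to 100 uM in half-log steps. Gain or loss of signal is fitted relative to 0.5% DMSO.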

[14] = read-out: succinate dehydrogenase complex iron sulfur subunit B (SDHB), SDHB (gene 6390); test: LTEA_HepaRG_SDHB: Life Technologies and Expression Analysis (LTEA) Assay for succinate dehydrogenase complex iron sulfur subunit B (SDHB) using HepaRG (AID 2283528)
Outline: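 HepaRG cells (~100,000/well, plated 48 h) exposed in duplicate for 48 h in serum-free induction medium to 8-point half-log series from 100 uM in 0.5% DMSO; mRNA by qRT-PCR normalised to ACTB, GAPDH, POLR2A; bidirectional fit versus DMSO.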

[15] = read-out: Signal transducer and activator of transcription 3 (Homo sapiens) (UniProt P40763); test: LTEA_HepaRG_STAT3: Life Technologies and Expression Analysis (LTEA) Assay for Signal transducer and activator of transcription (STAT3) using HepaRG (AID 2283529)
Outline: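 Read-out is STAT3 mRNA level by qRT-PCR, normalized to three housekeeping genes, in human HepaRG liver cells treated for 48 h. Concentrations ran from 100 uM downward in half-log steps; curves were fitted for gain or loss relative to 0.5% DMSO.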

[16] = read-out: solute carrier (SLCO1B1), SLCO1B1 (gene 10599); test: LTEA_HepaRG_SLCO1B1: Life Technologies and Expression Analysis (LTEA) Assay for solute carrier (SLCO1B1) using HepaRG (AID 2283530)
Outline: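 SLCO1B1 transcript levels were quantified by TaqMan qRT-PCR using three housekeeping genes for normalization. This followed 48 h chemical exposure (100 uM top, half-log, 8 points, 0.5% DMSO) of HepaRG liver cells, with gain or loss fitted relative to DMSO.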

[17] = read-out: sulfotransferase 2A1 (SULT2A1), SULT2A1 (gene 6822); test: LTEA_HepaRG_SULT2A1: Life Technologies and Expression Analysis (LTEA) Assay for sulfotransferase 2A1 (SULT2A1) using HepaRG (AID 2283531)
Outline: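 Expression change of SULT2A1, by qRT-PCR with three housekeeping-gene normalization, was scored bidirectionally versus DMSO. Cells: differentiated HepaRG, dosed in duplicate for 48 h across 8 points, highest 100 µM, half-log dilution, 0.5% DMSO.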

[18] = read-out: Transforming Growth Factor (TGFB1), TGFB1 (gene 7040); test: LTEA_HepaRG_TGFB1: Life Technologies and Expression Analysis (LTEA) Assay for Transforming Growth Factor (TGFB1) Transporter using HepaRG (AID 2283533)
Outline: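 TGFB1 transcript measured by qRT-PCR with normalisation to three housekeeping genes (ACTB, GAPDH, POLR2A); human HepaRG line treated in duplicate for 48 hr with an 8-point series topping at 100 uM, 0.5% DMSO vehicle, bidirectionally fitted.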

[19] = read-out: Paternally Expressed 10 (PEG10), PEG10 (gene 23089); test: LTEA_HepaRG_PEG10: Life Technologies and Expression Analysis (LTEA) Assay for Paternally Expressed 10 (PEG10) using HepaRG (AID 2283520)
Outline: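 Differentiated HepaRG cells exposed 48 h in serum-free induction medium to eight half-log concentrations topping at 100 uM, 0.5% DMSO, in duplicate. PEG10 mRNA quantified by TaqMan qRT-PCR, normalized to ACTB, GAPDH and POLR2A; bidirectional fit versus DMSO.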

Measured: AC50

Signal transducer and activator of transcription 3 (Homo sapiens), sequence (P40763 whole entry, looked up): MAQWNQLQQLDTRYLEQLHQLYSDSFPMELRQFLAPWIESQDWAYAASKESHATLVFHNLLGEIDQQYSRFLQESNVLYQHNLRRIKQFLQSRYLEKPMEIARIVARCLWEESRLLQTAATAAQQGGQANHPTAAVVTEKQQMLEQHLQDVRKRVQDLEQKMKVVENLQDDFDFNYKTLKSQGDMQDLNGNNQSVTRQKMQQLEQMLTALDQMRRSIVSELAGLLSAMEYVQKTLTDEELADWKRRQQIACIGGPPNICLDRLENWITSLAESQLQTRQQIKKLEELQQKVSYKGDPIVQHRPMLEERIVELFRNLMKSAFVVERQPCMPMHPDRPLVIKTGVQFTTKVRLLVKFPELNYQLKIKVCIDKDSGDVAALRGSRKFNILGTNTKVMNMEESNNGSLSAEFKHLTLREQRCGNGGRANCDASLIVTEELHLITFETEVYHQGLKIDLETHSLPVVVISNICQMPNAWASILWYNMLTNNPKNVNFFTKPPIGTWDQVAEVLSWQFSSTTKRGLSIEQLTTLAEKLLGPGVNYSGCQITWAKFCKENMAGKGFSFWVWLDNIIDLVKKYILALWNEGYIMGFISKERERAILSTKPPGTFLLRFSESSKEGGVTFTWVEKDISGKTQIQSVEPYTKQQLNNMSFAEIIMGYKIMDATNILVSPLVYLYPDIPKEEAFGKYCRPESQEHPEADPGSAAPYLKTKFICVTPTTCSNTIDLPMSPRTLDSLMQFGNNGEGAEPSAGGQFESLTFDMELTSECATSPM
Nuclear factor NF-kappa-B p105 subunit (Homo sapiens), sequence (P19838 whole entry, looked up): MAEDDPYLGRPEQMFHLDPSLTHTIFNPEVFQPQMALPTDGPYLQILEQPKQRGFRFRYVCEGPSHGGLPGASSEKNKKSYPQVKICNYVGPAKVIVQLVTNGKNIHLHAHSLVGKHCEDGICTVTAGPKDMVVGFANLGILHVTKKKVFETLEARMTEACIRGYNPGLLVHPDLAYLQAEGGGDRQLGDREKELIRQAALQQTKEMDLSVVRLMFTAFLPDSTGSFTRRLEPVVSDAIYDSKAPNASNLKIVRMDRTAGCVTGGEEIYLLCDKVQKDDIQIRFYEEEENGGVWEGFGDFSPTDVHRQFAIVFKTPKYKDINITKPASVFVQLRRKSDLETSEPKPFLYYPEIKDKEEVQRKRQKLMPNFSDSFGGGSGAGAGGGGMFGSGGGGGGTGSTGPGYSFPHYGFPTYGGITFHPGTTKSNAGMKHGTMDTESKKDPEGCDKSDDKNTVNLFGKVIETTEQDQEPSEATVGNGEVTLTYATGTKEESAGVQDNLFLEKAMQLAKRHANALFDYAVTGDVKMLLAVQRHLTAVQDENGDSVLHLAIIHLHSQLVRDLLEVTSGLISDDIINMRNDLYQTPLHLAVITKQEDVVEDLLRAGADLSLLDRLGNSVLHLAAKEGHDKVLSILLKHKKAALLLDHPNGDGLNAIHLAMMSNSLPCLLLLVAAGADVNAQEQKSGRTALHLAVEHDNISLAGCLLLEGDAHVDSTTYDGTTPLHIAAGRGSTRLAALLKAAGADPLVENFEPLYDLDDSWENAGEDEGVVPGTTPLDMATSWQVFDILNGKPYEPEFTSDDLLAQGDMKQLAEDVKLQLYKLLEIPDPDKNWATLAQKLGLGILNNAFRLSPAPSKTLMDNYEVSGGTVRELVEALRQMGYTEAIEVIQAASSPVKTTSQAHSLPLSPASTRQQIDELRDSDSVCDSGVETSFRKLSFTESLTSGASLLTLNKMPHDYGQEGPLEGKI
Nuclear factor erythroid 2-related factor 2 (Homo sapiens), sequence (Q16236 whole entry, looked up): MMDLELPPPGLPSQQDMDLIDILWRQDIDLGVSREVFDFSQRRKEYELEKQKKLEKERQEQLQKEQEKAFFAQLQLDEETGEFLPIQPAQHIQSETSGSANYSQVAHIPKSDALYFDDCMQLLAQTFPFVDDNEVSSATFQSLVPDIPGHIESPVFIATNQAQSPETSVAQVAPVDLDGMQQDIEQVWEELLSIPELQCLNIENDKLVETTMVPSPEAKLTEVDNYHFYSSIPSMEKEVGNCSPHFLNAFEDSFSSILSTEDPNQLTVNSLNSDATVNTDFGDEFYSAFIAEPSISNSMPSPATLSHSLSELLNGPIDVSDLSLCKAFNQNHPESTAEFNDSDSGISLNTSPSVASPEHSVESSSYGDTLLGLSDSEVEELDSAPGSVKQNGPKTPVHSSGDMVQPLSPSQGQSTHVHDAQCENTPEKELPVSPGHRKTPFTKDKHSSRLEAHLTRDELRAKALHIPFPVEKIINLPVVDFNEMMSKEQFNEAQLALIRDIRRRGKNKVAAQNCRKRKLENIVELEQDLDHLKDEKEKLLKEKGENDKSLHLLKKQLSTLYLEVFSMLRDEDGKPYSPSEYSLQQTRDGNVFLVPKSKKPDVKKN

N#CC(CCc1ccc(Cl)cc1)(Cn1cncn1)c1ccccc1 (stereo unspecified)
active: [1] 65.9 µM | [2] 50 µM | [3] 66 µM | [4] 74.2 µM | [5] 65.2 µM | [6] 86 µM | [10] 71.5 µM | [13] 72.4 µM | [16] 83.6 µM | [17] 77.2 µM | [18] 66.7 µM
inactive: [7] | [8] | [9] | [11] | [12] | [14] | [15]

CCCN(CCC)c1c([N+](=O)[O-])cc(S(N)(=O)=O)cc1[N+](=O)[O-]
inactive: [1] | [2] | [3] | [4] | [5] | [6] | [7] | [8] | [10] | [12] | [16] | [18]
active: [2] 50 µM | [3] 95.7 µM | [4] 74.1 µM | [5] 86.2 µM | [6] 83.6 µM | [19] 96.3 µM and 41 µM and 7.55 µM | [8] 72 µM | [9] 93.1 µM and 75.5 µM and 76.5 µM | [10] 57 µM | [11] 92.7 µM and 50 µM and 83.9 µM | [14] 96.3 µM and 50 µM and 84.4 µM | [15] 94 µM and 50 µM and 77 µM | [17] 92.1 µM and 76.9 µM and 81 µM | [18] 93.9 µM

COc1nc(NC(C)C)nc(NC(C)C)n1
not listed: [19]
inactive: all other assays above

CS/C(C)=N/OC(=O)N(C)SN(C)C(=O)O/N=C(\C)SC
not listed: [13] | [19]
inactive: all other assays above

COC(=O)C(C)Oc1ccc(Oc2ccc(Cl)cc2Cl)cc1 (stereo unspecified)
active: [2] 27.6 µM | [19] 10.4 µM | [10] 50 µM | [11] 32.6 µM
not listed: [13]
inactive: all other assays above

COc1ccc(C(c2ccc(OC)cc2)C(Cl)(Cl)Cl)cc1
active: [1] 85.8 µM | [2] 76.6 µM | [3] 79.4 µM | [5] 49.8 µM | [10] 84.8 µM | [13] 12.7 µM | [14] 33.2 µM
inactive: all other assays above
